# Test results from PubChem BioAssay (NCI).
# The panel holds about 83,000 compounds, 20% with a hit somewhere; the sample as a whole holds those more often.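 Note: values are percent growth. 100 is the growth of untreated cells, values between 100 and 0 indicate rising inhibition; between -100 and 0 indicates cell death.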 Calls of active or inactive are those of the source. The calls were made as follows: active = growth percent below 10; inactive = the rest.
# Tested on: HL-60(TB) leukemia
# Assay: NCI-60 one-dose screen, 48 h (100 = growth as untreated, 0 = no growth, -100 = all killed)
# Conditions: 10 µM unless noted
row,Compound,growth
1,CN1/C(=C\C(I)C(I)C2=[N+](C)c3ccccc3C2(C)C)C(C)(C)c2ccccc21 (centres undefined),-20.1% (active)
2,CC/C(C)=C(\C)C(=O)O,100% (inactive)
3,NCCCN1CCCC1=O,90.1% (inactive)
4,Cc1cc(=O)n2n1-c1ccc(Cl)cc1NC(=O)C2,101% (inactive)
5,CCCCCCCCCCCCC[N+](C)(C)Cc1ccccc1,-56.7% (active)
6,c1ccc2[nH]c(-c3ccc(Nc4nc(N5CCCCC5)nc(N5CCOCC5)n4)cc3)nc2c1,-22.7% (active)
7,C=CCn1c(SCC(=O)Nc2ccc(/C(C)=N\O)cc2)nnc1-c1cc(-c2ccc(OC)cc2)nc2ccccc12,-39.2% (active)
8,Clc1ccc2c(c1)-c1ccccc1C1=NCCN12,38.1% (inactive)
9,CCOC(=O)C1=CSC2=NC3=C(CCC/C3=C\c3cc(OC)c(OC)c(OC)c3)C(c3cc(OC)c(OC)c(OC)c3)N12 (centres undefined),51.5% (inactive)
10,Cc1ccc(C)c(NC(=O)c2sc3c(=O)[nH]cnc3c2C)c1,65.4% (inactive)
11,COc1cc2c(c(OC)c1OC)-c1cc(I)c(O)cc1[C@@H](NC(C)=O)CC2,12.7% (inactive)
12,Cc1ccc(/C=C2\CN(C(=O)C(Cl)Cl)C/C(=C\c3ccc(C)cc3)C2=O)cc1,-21% (active)
13,COc1ccc(C2=NC(=O)NC2c2ccc(OC)cc2)cc1 (centres undefined),61.2% (inactive)
14,C=C(C)[C@@H]1CCC[C@]2(C(=O)O)CC[C@]3(C)[C@@H](CC[C@@H]4[C@@]5(C)C/C(=C/c6ccncc6)C(=O)C(C)(C)[C@@H]5CC[C@]43C)[C@@H]12,-5.12% (active)
15,O=C1N[C@@H]2[C@@H](O)[C@@H](O)[C@H](O)C[C@H]2c2cc3c(c(O)c21)OCCO3,-18.8% (active)
16,Cc1c(C(C)(C)O)cn2ncnc(Oc3ccc(NC(=O)Nc4ccc(Cl)c(C(F)(F)F)c4)c(F)c3)c12,63.1% (inactive)
17,CCCCn1c(=O)c2c(nc(NCCc3ccc(O)c(O)c3)n2CCC)n(CCCC)c1=O,60.3% (inactive)
18,CC1(C)CC(=O)c2c(nn(-c3ccc(Br)cc3)c2-c2cn(-c3ccccc3)nc2-c2cccnc2)C1,92.1% (inactive)
19,COc1ccc(OC)c(Nc2nnc(-c3ccc(Cl)cc3)o2)c1,94.8% (inactive)
20,OCc1cn(-c2ccc(Cl)cc2)nc1-c1ccc(O)cc1,51.7% (inactive)

row,Compound,growth
1,Nc1nc(N)c2c(n1)NC(c1ccc(Cl)cc1)CC(c1cccc(Nc3ccncc3)c1)=N2 (centres undefined),39% (inactive)
2,COc1cc(NS(=O)(=O)C(C)C)cc(-c2cc(-c3ccc(N4CCNCC4)cc3)cnc2N)c1,78.3% (inactive)
3,COc1cc(NS(C)(=O)=O)ccc1Nc1c2ccc([N+](=O)[O-])cc2nc2c(C)cccc12,-26.6% (active)
4,O=C(Nc1ncc(Cc2cccc(C(F)(F)F)c2)s1)C1COc2ccccc2O1 (centres undefined),98.5% (inactive)
5,COc1ccc(C2c3ccc4ccccc4c3Oc3ncnc(N)c32)cc1 (centres undefined),89% (inactive)
6,CC(=O)c1nc2ccccc2n1CCn1cc(CC(N)C(=O)O)c2ccccc21 (centres undefined),100% (inactive)
7,N=C(N)c1ccc(-c2ccc(-c3ccc(Cl)cc3Cl)o2)cc1,-60.8% (active)
8,C=CC(COC(c1ccccc1)(c1ccccc1)c1ccccc1)N(CC)CC (centres undefined),48.1% (inactive)
9,Oc1cc(Cl)ccc1Cc1ccc(Cl)cc1O,41.4% (inactive)
10,COc1cc2c(c(O)c1Cl)C(=O)c1c(O)cc(C[C@H](C)O)cc1[C@H]2[C@H]1c2cc(C[C@H](C)O)cc(O)c2C(=O)c2c1cc(OC)c(Cl)c2O,1.89% (active)
11,CCOC(=O)C(CCC1=NC(C)(C)CC(C)O1)C(=O)OCC (centres undefined),56.4% (inactive)
12,O=C(Nc1ccccc1C(=O)N/N=C(\c1ccccc1)c1ccccn1)c1ccccc1,-24.1% (active)
13,Cc1ccc(NCCNCC(C)(C)O)c2c(=O)c3ccc(Cl)cc3sc12,-48.3% (active)
14,Cc1cccc(CC(=O)c2ccccc2)n1,86.9% (inactive)
15,Cc1cccc2c(=O)c3c(sc12)c(N1CCNCC1)nc1ccccc13,52.9% (inactive)
16,O=C1/C(=C/N2N=C(c3ccc(Cl)cc3)CC2c2ccccc2O)SC(=S)N1c1cccc(C(F)(F)F)c1 (centres undefined),52.2% (inactive)
17,CC(C)c1cc(C(C)C)c(S(=O)(=O)Oc2ccc(NC(=O)c3ccc(Cl)cc3)cc2)c(C(C)C)c1,16.9% (inactive)
18,COc1ccc(C2CC(c3ccc(Nc4ccnc5cc(Cl)ccc45)cc3)=NN2C=O)cc1 (centres undefined),-42.6% (active)
19,Nc1ncc(C#Cc2cncc(NC(=O)c3cccc(C(F)(F)F)c3)c2)c2cccnc12,33.2% (inactive)
